PTAP-TSG101 blk: qHTS Validation Assay for Inhibitors of HIV-1 Budding by Blocking the Interaction of PTAP/TSG101: Sytravon Library Screen | Tumor susceptibility gene 101 protein (Homo sapiens), Q99816 | Fluorescence polarization, FITC-PTAP peptide/Tsg101, 20 min | Potency, µM (series often up to 115 µM), most hits filed as inhibitors | 44,000 tested, under 10 active | AID 1347069, 2019; also: potency is read from the fitted curve at half-maximal effect; 0% is about no effect
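Fluorescence polarization: Tsg101 binding domain (10 uM final) in 10 mM HEPES pH 7.5, 0.15 M NaCl, 0.01% Tween 20, 3 mM EDTA, 0.1 mM TCEP; compounds pinned; FITC-PTAP peptide 50 nM final; 20 min, r.t.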
B2AR arrestin ag: qHTS assay of beta-arrestin-biased ligands of beta2-adrenergic receptor: NCGC Sytravon Library Screen | HTLA Tango cells, beta-arrestin recruitment, luciferase luminescence, 18 h | AID 1347077, 2019 | 44,000 tested, under 10 active | Potency, µM (series often up to 46.1 µM), hits mostly activators;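 also: potency is read from the fitted curve at half-maximal effect; 0% = DMSO and full agonism = EC100 isoproterenol or metaproterenol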
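Tango cells expressing recombinant beta2-AR and beta-arrestin were treated with compounds (up to 46 microM titration) in DMEM with 1% FBS for 18 hr at 37 degrees C. Beta-arrestin recruitment drove tTA-dependent luciferase, read by luminescence; curves were fitted and classed.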
GALK inh: qHTS Assay for Inhibitors of Human Galactokinase (GALK): NCGC Sytravon Library Screen | P51570 | recombinant GALK, Kinase-Glo ATP luminescence, 1 h | Potency, µM (series often up to 57.5 µM), for the others: top-dose activity, negative = inhibition, most hits filed as inhibitors | 44,000 tested, under 10 active | AID 1347072, 2019;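 also: plate controls were full GALK reaction for no effect and reaction lacking GALK for full effect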
Target sequence (P51570 whole entry, looked up): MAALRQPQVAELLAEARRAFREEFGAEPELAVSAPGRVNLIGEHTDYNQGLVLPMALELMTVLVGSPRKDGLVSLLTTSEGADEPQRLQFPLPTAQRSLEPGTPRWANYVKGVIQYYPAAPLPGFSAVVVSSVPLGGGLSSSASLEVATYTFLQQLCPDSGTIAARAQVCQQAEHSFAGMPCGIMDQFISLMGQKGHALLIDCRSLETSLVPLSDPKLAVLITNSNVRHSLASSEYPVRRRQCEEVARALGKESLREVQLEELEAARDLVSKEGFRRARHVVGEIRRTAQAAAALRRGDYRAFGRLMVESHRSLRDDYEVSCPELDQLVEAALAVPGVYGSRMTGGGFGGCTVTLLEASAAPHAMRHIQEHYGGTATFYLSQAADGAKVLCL
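Luminescent ATP-depletion readout (Kinase-Glo Plus, 10 min) after 1 h RT reaction of 5 nM GALK, 35 uM ATP, 100 uM galactose, pH 8.0 HEPES buffer. Decreased kinase activity scored as inhibition.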
* = called active by the depositor; i = inactive. The list is not random: actives were taken first. Their share in the collection is about 0.022%. Calls follow the shape of the dose curve; as a rule, active = well fitted curve in the direction sought with a large enough effect; inconclusive = small, poorly fitted or top-dose-only effect, or another doubt; inactive = no such curve, though single readings can be large; an effect the other way counts as inactive or inconclusive.

SMILES	PTAP-TSG101 blk	B2AR arrestin ag	GALK inh
Cc1ccc2c(c1)c1c3n2CCN(C(=O)c2cccc(C(F)(F)F)c2)C3CCC1 (stereo unspecified)	i	i	0.0%
Cc1c(C(=O)Nc2cccc(C(F)(F)F)c2)sc2nc3n(c(=O)c12)CCCC3	i	i	-4.5%
CCOC(=O)CC(NS(=O)(=O)c1cc(-c2cc(C)no2)ccc1C)c1ccc(C)cc1 (stereo unspecified)	i	i	-3.2%
Cc1cc(C)c2oc(-c3cccc(NC(=O)COc4ccc([N+](=O)[O-])cc4)c3)nc2c1	i	i	8.7%
Cc1cc(NC(=O)c2ccc(NC(=O)CCS(=O)(=O)c3cccs3)cc2)ccc1Br	i	i	3.9%
CCC(NC(=O)Nc1cc(Cl)ccc1OC)c1c(-n2cccc2)sc2c1CCN(C)C2 (stereo unspecified)	i	i	-0.4%
Cn1c(=O)n(-c2ccc3c(c2)OCO3)c2nc(-c3ccccc3)nc(C(N)=O)c21	i	i	16.7%
Cc1ccc(NC(=O)c2oc3ccc(S(=O)(=O)N(C)C4CCCCC4)cc3c2C)c(C)c1	i	i	0.4%
COc1ccc(-n2c(CCC(=O)O)ccc2-c2ccccc2)c(OC)c1	i	i	-2.6%
CC(C)(C)C1CCc2c(sc(NC(=O)CCC(=O)O)c2C(=O)Nc2ccccc2C(F)(F)F)C1 (stereo unspecified)	i	i	-0.9%
Cc1ccc(CNC(=O)c2c(O)nc3ccccn3c2=O)cc1	i	i	5.0%
COc1ccc(CCNC(=O)CCCn2c(=O)c3cccn3c3ccc(F)cc32)cc1OC	i	i	-8.8%
CC(C)(C)c1ccc(S(=O)(=O)c2cnc(SCC(=O)Nc3ccc(F)c(Cl)c3)[nH]c2=O)cc1	i	i	20µM*
CC(NC(=O)CCCN1C(=O)CCn2nc(-c3cn(C)c4ccccc34)cc21)c1ccccc1 (stereo unspecified)	i	i	2.3%
Fc1ccccc1N1CCN(c2nnc(C(F)(F)F)c3nnn(Cc4ccccc4)c23)CC1	i	i	1.0%
COc1ccc(OC)c(S(=O)(=O)NCc2ccc3c(c2)CCN3C(=O)c2cccc(C)c2)c1	i	i	1.1%
O=C(CSc1ncc(S(=O)(=O)c2ccc(Cl)cc2)c(=O)[nH]1)Nc1cccc(C(F)(F)F)c1	i	i	3.4%
CCN1c2ccccc2-c2nc(SCC(=O)Nc3cccc(C(F)(F)F)c3)ncc2S1(=O)=O	i	i	5.5%
COc1cccc(CNC(=O)CN2C(=O)CSc3c2c(C)nn3-c2ccccc2)c1	i	i	0.5%
CC1=C(C(=O)Nc2cccc(C(F)(F)F)c2)C(c2ccccn2)n2ncnc2N1 (stereo unspecified)	i	i	0.9%
Cc1cc(C)cc(NC(=O)c2ccc3oc(=O)c(S(=O)(=O)c4ccc(F)cc4)cc3c2)c1	i	i	0.0%
Cc1c(C(=O)N(C)c2cccc(C(F)(F)F)c2)sc2nc3n(c(=O)c12)CCCCC3	44.7µM*	i	4.0%
CCn1cc(S(=O)(=O)c2ccc(Cl)cc2)c(=O)c2cc(F)c(N3CCOCC3)cc21	i	i	-2.5%
COc1ccc(SCc2cc(=O)c3cc(Cl)ccc3[nH]2)cc1	i	i	-0.6%
CCc1ccc2oc(C(=O)NCCc3ccc(OC)c(OC)c3)cc(=O)c2c1	i	i	4.9%
SMILES	PTAP-TSG101 blk	B2AR arrestin ag	GALK inh
Cc1noc2ncnc(N3CCCC(C(=O)Nc4cccc(C(F)(F)F)c4)C3)c12 (stereo unspecified)	i	i	-2.5%
Cc1csc2nc(COc3ccc(NC(=O)c4ccccc4F)cc3)cc(=O)n12	i	i	8.6%
CCc1ccc(-n2c(CCC(=O)O)ccc2-c2ccc(F)cc2)cc1	i	i	-2.4%
CCN(Cc1nc(-c2cccc(C)c2)no1)S(=O)(=O)c1ccc(C)cc1	i	i	0.2%
CCOC(=O)c1c(C)oc2ncnc(NCCCN3CCN(c4cc(C)ccc4C)CC3)c12	i	i	0.9%
COC(=O)c1ccc(NC(=O)CSc2n[nH]c(CC(C)C)n2)cc1	i	i	0.0%
Cc1ccc2nc(-c3cc(NC(=O)COc4ccc(C)c(C)c4)ccc3Cl)oc2c1	i	i	0.0%
Cc1cc(Cl)ccc1NC(=O)CN(c1ccccc1Br)S(C)(=O)=O	i	i	-0.5%
Cc1cc(C)cc(NC(=O)NCc2noc3ccccc23)c1	i	i	0.0%

Bioassay records: PubChem, National Center for Advancing Translational Sciences (NCATS)
